Source: PubChem
An excerpt weighted towards active compounds, which were near 3.5% of everything screened.
TEAD-YAP block: TEAD-YAP interaction inhibition. HEK-TIYL cells, TEAD-Gal4/YAP UAS-luciferase luminescence. inhibition, % at 9.12 µM. 640,000 compounds, 1.4% hits; in the data active = inhibition above about 32%;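 also: 0% = median of test compound wells and 100% = reference inhibitor wells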
GPR151 ag: activates the human receptor GPR151; activation, % at 11.2 µM; PathHunter beta-arrestin GPR151 cells, luminescence; Q8TDV0; AID 1508602; 650,000 compounds, 1% hits; in the data active = activation above about 4.9%;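 also: 0% = median of compound wells and 100% = cells with positive control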
MITF inh: human MITF inhibition, primary screen. 650,000 compounds, 0.91% hits. inhibition, % at 2.6 µM. AlphaScreen MITF homodimerization, bead proximity signal. O75030; in the data active = inhibition above about 50%;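 also: 0% = vehicle wells with protein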
FBW7 activator: human FBW7 E3 ligase activation, primary screen; Q969H0; AlphaScreen FBW7–phospho-cyclin E peptide binding, activator screen; normalized activity (activation), % at 26.1 µM; 650,000 compounds, 0.13% hits; in the data active = normalized activity above about 1.9%;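 also: purified mutant Fbw7 with reduced substrate affinity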
An asterisk follows results filed as active.

SMILES	TEAD-YAP block	GPR151 ag	MITF inh	FBW7 activator
Oc1ccc(O)c(CN2CCCCCC2)c1	-2	-1	82*	-1
Cc1cccc(NC(=O)c2cccc(OCc3ccccc3)c2)n1	6	-6	10	0
COc1ccc(-c2[nH]nc3nc(-c4ccc(N5CCN(C)CC5)nc4)ccc23)cc1OC	-44	1	20	1
COc1ccc(C2CC(c3cccs3)=NN2C(=O)CSc2nnc(CNC(=O)c3cccc(OC)c3)n2CCc2ccccc2)cc1 (stereo not drawn)	0	-1	-6	0
Cn1cc(S(=O)(=O)N2CCc3ccccc32)cc1C(=O)NC(C)(C)C	37*	1	-11	0
CCOc1cc(CN2CCN(Cc3cccc(OC)c3OC)CC2)ccc1OC	-7	1	11	0
COc1ccc(C2CC(=O)C3=C(C2)NC(C)=C(C(=O)OC2CCCC2)C3c2cccc([N+](=O)[O-])c2)cc1OC (stereo not drawn)	42*	1	14	0
CN(Cc1cnc2ccccn12)C(=O)CCC1(Cc2ccc(Cl)cc2)CCC(=O)N1 (stereo not drawn)	-2	1	-22	0
CCCOC(=O)c1ccc(NC(=O)c2c(O)c3ccccc3[nH]c2=O)cc1	-1	-1	-12	0
OC[C@@H]1CCCN1c1ccnc2c(-c3ccc(Cl)cc3)cnn12	85*	-1	19	0
O=C(O)c1ccccc1Nc1cccc(OCc2ccc3ccccc3n2)c1	46*	0	12	0
COc1cccc(/C=N/NC(=O)c2cccc(N)c2)c1O	67*	1	34	0
COc1cccc(-n2c(C)c(C)n3c4c(=O)n(C(C)C(C)=O)c(=O)n(C)c4nc23)c1 (stereo not drawn)	-2	0	-10	0
CCCOC(=O)c1cccc(NC(=O)COc2ccccc2OC)c1	-6	1	-7	0
CCC(C)Oc1ccccc1C1CC(=O)NC2=C1C(=O)CCC2 (stereo not drawn)	38*	-1	5	0
COc1cccc(C(=O)CSc2nccc(=O)[nH]2)c1	6	0	-1	0
O=C1C(NC2CCCCC2)=C(N2CCCCC2)C(=O)c2ccccc21	1	-1	16	1
O=C(c1ccc(CS(=O)c2ccccc2)o1)N1CCN(c2ccccc2)CC1 (stereo not drawn)	42*	1	10	0
Cc1cccc(C)c1Nc1ncnc2ccc(Br)cc12	-12	-1	-2	0
N#CC1=C(N)N(c2sc3c(c2C#N)CCCCC3)C2=C(C(=O)CCC2)C1c1cccs1 (stereo not drawn)	53*	2	-5	0
CC1=C/C(=C/c2ccco2)C(=O)O1	1	1	65*	0
CCOC(=O)c1cnc2c(OC)cccc2c1NCC1CCCN1CC (stereo not drawn)	6	1	-12	0
COc1cccc(/C=N/NC(=O)c2cccc(NC(=O)c3ccccc3F)c2)c1O	64*	1	8	0
O=C(CSc1nc2ccccc2c2nc(-c3ccccc3)nn12)c1ccc(O)c(O)c1	44*	2	24	0
Cc1ccccc1-c1nc(CSCC(=O)N2CCCC2)c(C)o1	56*	-1	-9	0
SMILES	TEAD-YAP block	GPR151 ag	MITF inh	FBW7 activator
Cc1cc(Nc2ccccc2C)nc(-n2nc(C)cc2C)n1	70*	-2	18	0
CC(=O)C1=C(O)C(=O)N(c2nc3ccccc3s2)C1c1ccc(Cl)cc1Cl (stereo not drawn)	66*	1	20	0
COc1cc(/C=C(\C#N)C(=O)Nc2ccc(Cl)cc2)cc([N+](=O)[O-])c1O	8	-1	23	1
COc1ccc(OS(=O)(=O)c2cc(OC)ccc2OC)cc1	50*	-1	-2	0
CCN(CC)c1ccc2cc(C(=O)Nc3cc(C(=O)O)ccc3C)c(=O)oc2c1	-4	1	10	0
CCc1ccc(/C=C2\SC(=O)N(CC(=O)NCC(=O)O)C2=O)cc1	13	-2	-17	0
OCCC1CCCCN1c1ccnc2c(-c3ccc4c(c3)OCO4)cnn12 (stereo not drawn)	43*	0	4	0
O=C(CN1CCOCC1)Nc1nnc(SCC(=O)N2c3ccccc3Sc3ccccc32)s1	-7	1	-1	0
Cc1cc(C)n2c(SCCNCCO)nnc2n1	5	1	27	0
COc1ccccc1CC(=O)Nc1cnc2cnc(-c3ccc(F)c(Cl)c3)cn12	-5	0	6	1.9*
Cc1cc(S(=O)(=O)NCc2ccccc2Cl)ccc1-n1cnnn1	-3	0	2	0
CC(=O)Nc1ccc(Nc2nc(-c3ccccn3)cs2)cc1	-73	-1	13	-2
